Assay results published in PubChem BioAssay.

Test: sensitizers of A549 cells to miR-34 induction, primary screen, imaging, A549 dox-inducible miR-34, nuclei and caspase counts (AID 1347080); note: test concentration not given here
Conditions: A549 miR-34 inducible, Hoechst nuclei count, 48 h; measured here: relative caspase fold change +Dox/-Dox

Compound	fold change
CC1COC2(CCN(c3nc(=O)c4cc(C(F)(F)F)cc([N+](=O)[O-])c4s3)CC2)O1 (centres undefined)	0.894
CCCCCCCCCCCCCC(=O)N[C@H](CO)[C@H](O)c1ccc([N+](=O)[O-])cc1	0.781
Cc1nc2c([nH]1)CCN(C(=O)c1ccc(NC(=O)c3ccccc3-c3ccccc3)cc1)c1ccccc1-2	0.734

Same assay, conditions: A549 miR-34 inducible, Hoechst nuclei count, 48 h; measured here: total cells with miR-34 induction; stronger effect = lower value

Compound	cell count
CC1COC2(CCN(c3nc(=O)c4cc(C(F)(F)F)cc([N+](=O)[O-])c4s3)CC2)O1 (centres undefined)	6990
CCCCCCCCCCCCCC(=O)N[C@H](CO)[C@H](O)c1ccc([N+](=O)[O-])cc1	6010
Cc1nc2c([nH]1)CCN(C(=O)c1ccc(NC(=O)c3ccccc3-c3ccccc3)cc1)c1ccccc1-2	8050

Same assay, conditions: A549 miR-34 inducible, Hoechst nuclei count, 48 h; measured here: total cells without miR-34 induction

Compound	cell count
CC1COC2(CCN(c3nc(=O)c4cc(C(F)(F)F)cc([N+](=O)[O-])c4s3)CC2)O1 (centres undefined)	8010
CCCCCCCCCCCCCC(=O)N[C@H](CO)[C@H](O)c1ccc([N+](=O)[O-])cc1	6250
Cc1nc2c([nH]1)CCN(C(=O)c1ccc(NC(=O)c3ccccc3-c3ccccc3)cc1)c1ccccc1-2	8690
